# Experimental data as given in PubChem BioAssay AID720700 (The Scripps Research Institute Molecular Screening Center, 2013).
# Screen size: about 370,000 compounds; about 3,100 (0.84%) were called active. Cut-off read from the data, not from the text of the source: active = inhibition above about 9.5%; inactive = the rest. The sample as a whole holds a higher share of actives than the screen did.
# Molecular target: 1-phosphatidylinositol 4,5-bisphosphate phosphodiesterase gamma-1 (Homo sapiens) (UniProt P19174)
# Experiment: PLC-gamma1 enzyme inhibitors, primary screen, biochemical, fluorescence, purified enzyme (AID 720700)
# Details: purified PLC-gamma1, fluorogenic substrate, at 12.2 µM, stronger effect = higher value
# Chain of 1-phosphatidylinositol 4,5-bisphosphate phosphodiesterase gamma-1 (Homo sapiens) (P19174 whole entry, looked up): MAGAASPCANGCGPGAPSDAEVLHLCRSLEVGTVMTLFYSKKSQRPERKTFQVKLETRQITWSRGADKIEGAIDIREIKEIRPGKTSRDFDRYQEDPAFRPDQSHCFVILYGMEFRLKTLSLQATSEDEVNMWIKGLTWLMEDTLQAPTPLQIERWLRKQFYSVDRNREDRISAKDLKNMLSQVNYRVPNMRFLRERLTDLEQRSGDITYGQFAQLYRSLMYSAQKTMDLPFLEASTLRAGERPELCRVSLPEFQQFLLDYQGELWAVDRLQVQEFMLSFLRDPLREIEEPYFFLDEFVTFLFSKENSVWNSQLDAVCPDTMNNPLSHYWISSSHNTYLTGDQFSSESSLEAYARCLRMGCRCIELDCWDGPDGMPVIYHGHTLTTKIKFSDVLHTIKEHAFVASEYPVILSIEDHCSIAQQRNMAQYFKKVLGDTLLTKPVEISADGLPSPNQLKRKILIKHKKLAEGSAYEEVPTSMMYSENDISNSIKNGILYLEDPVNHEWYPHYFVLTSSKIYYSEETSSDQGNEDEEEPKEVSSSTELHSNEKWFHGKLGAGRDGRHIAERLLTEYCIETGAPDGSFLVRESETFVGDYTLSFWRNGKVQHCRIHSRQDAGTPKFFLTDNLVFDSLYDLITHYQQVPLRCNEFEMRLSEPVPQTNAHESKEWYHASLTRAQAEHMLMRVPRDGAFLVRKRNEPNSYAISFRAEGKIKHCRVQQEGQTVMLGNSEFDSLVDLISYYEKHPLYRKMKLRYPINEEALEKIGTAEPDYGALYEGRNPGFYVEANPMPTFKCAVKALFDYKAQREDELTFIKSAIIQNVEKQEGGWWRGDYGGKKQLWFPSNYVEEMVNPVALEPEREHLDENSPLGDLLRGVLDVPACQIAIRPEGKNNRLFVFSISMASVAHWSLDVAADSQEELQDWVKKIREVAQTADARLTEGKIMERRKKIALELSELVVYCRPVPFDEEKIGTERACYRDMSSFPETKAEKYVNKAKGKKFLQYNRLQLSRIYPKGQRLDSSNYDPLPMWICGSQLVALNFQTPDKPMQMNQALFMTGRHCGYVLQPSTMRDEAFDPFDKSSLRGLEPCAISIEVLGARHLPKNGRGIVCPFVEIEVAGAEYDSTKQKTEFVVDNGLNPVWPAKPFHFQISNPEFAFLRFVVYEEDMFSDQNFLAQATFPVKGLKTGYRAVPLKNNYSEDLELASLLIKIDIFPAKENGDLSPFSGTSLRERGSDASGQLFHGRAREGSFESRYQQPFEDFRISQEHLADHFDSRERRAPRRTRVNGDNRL
row,Structure (SMILES),inhibition
1,COc1ccc(-c2ccc(CN3C(CC(C)C)C(=O)N(Cc4cn(CC5CCCCC5)nn4)CCS3(=O)=O)cc2)cc1 (stereo not given),13.6% (active)
2,O=C1c2ccccc2S(=O)(=O)N1CC(O)Cn1c2ccccc2c2ccccc21 (stereo not given),15.2% (active)
3,S=c1[nH]nc(-c2cccnc2)n1/N=C/C(Cl)=C\c1ccccc1,12.7% (active)
4,COc1cccc(CNC(=O)CNS(=O)(=O)c2ccc3nc(C)sc3c2)c1OC,2.68% (inactive)
5,Cn1c(=O)n(C)c2cc(NS(=O)(=O)c3ccc(F)cc3)ccc21,0.25% (inactive)
6,COc1ccc(Cn2ccc3ccc(-c4ccc5ccn(Cc6ccccc6C)c5c4)cc32)cc1,-65% (inactive)
7,CC1(C(=O)NCc2ccccc2)CSCC(=O)N1CCCn1ccnc1 (stereo not given),0.21% (inactive)
8,COc1ccc(S(=O)(=O)N2CCC(C(=O)NCCC(=O)Nc3ccccc3OC)CC2)cc1,0.77% (inactive)
9,O=C1c2ccccc2S(=O)(=O)N1Cc1c(F)cccc1Cl,-1.51% (inactive)
10,CCN(CC(=O)Nc1ccc(C)c(S(=O)(=O)N(C)C)c1)Cc1ccccc1,0.58% (inactive)
11,O=C(C1CCN(S(=O)(=O)c2ccccc2)CC1)N1CCN(C2CCCCC2)CC1,-0.77% (inactive)
12,COC(=O)c1cccc(Cn2ccc3ccc(-c4ccc5ccn(C(=O)c6ccccc6C)c5c4)cc32)c1,-16.3% (inactive)
13,COc1ccc(-n2c(COc3ccccc3)nnc2SCC(=O)Nc2ccc3c(c2)OCO3)cc1,-1.32% (inactive)
14,C[C@]12c3[nH]c4ccc(Cl)cc4c3CCN1C(=O)[C@@H](CC(=O)NCCCn1ccnc1)C[C@@H]2C(=O)N1CCOCC1,13.5% (active)
15,CCOC(=O)Nc1ccc(NC(=O)OCC)cc1,11.8% (active)
16,CN(C(=O)CSc1nnc(N)s1)c1c(N)n(Cc2ccccc2)c(=O)[nH]c1=O,-0.92% (inactive)
17,O=C(NCC1COc2ccccc2O1)c1ccc(NC(=O)c2cc(F)ccc2F)cc1 (stereo not given),-4.17% (inactive)
18,Cc1ccc(-c2c(C)n([O-])c3c([n+]2=O)CCC3)cc1,1.87% (inactive)
19,COc1cccc(C(=O)CC(=O)C(=O)Nc2ccc([N+](=O)[O-])cc2C)c1,-0.82% (inactive)
20,CC(c1c[nH]c2ccccc12)c1c(-c2ccccc2)n(C)c2ccccc12 (stereo not given),-4.35% (inactive)
21,COc1ccc(C#CCNCc2ccc(OC)cc2OC)cc1,2.01% (inactive)
22,CCc1ccccc1NC(=O)CSc1nnc(-c2cccs2)o1,-2.39% (inactive)
23,O=c1ccc2c(-c3ccccc3S(=O)(=O)O)c3ccc(O)c(O)c3oc-2c1O,25.2% (active)
24,Cc1[nH]c(C)c(S(=O)(=O)N2CCN(c3cccc(C(F)(F)F)c3)CC2)c1C(=O)N1CCCCC1,0.49% (inactive)
25,O=C(CSc1nc2ccccc2n1Cc1ccccc1Cl)N/N=C\c1c[nH]c2ccccc12,1.37% (inactive)
26,CCC(C)CN1C(=O)CSCC1(C)C(=O)NCc1ccccc1 (stereo not given),3.07% (inactive)
27,COc1ccccc1C(=O)Nc1ccc(OCC(=O)N2CCCCC2)cc1,3.96% (inactive)
28,COc1ccc(/C=C2\CC3(OC(C)=O)CCCN2C3)cc1 (stereo not given),0.44% (inactive)

row,Structure (SMILES),inhibition
1,CCn1c(SCC(=O)Nc2ccc(Br)cc2)nc2sc3c(c2c1=O)CCN(C)C3,-70.8% (inactive)
2,COC(=O)[C@]12C[C@H](CC(=O)NCc3ccccc3)C(=O)N(Cc3ccccc3)C1=C[C@H](COCc1ccccc1)O[C@@H]2C,8.06% (inactive)
3,Cc1ccc(C2=CCN(C)C(=O)N2c2ccc(Cl)cc2)cc1,-0.42% (inactive)
4,Cc1ccc(S(=O)(=O)N2CCCCC2)cc1NC(=O)CCNC(=O)c1ccccc1,11.6% (active)
5,Cc1ccccc1NC(=O)Cn1nnc(-c2ccccc2F)n1,0.94% (inactive)
6,Fc1ccccc1C(c1nnnn1Cc1ccc2c(c1)OCO2)N1CCN(Cc2ccccc2)CC1 (stereo not given),0.65% (inactive)
7,CCOc1ccc(-c2c(C)n([O-])c3c([n+]2=O)CCCC3)cc1,-0.45% (inactive)
8,CC1(C)Cc2nc3sc4c(SCC(=O)NC(c5ccccc5)c5ccccc5)ncnc4c3cc2CO1,-1.56% (inactive)
9,FC(F)(F)c1cccc(Cn2ccc3ccc(-c4ccc5ccn(Cc6ccccc6)c5c4)cc32)c1,-66.4% (inactive)
10,C=CCOc1ccc(Cl)cc1CNCCCN1CCOCC1,10.7% (active)
11,COc1ccc(C(=O)c2c(C)c(CCC#N)n3ccccc23)c(OC)c1,-3.69% (inactive)
12,NC1=NN(c2cccc(C(=O)O)c2)C(=O)C1,18.9% (active)
13,CCCCC1S/C(=N/N=C/c2cccs2)NC1=O (stereo not given),-0.02% (inactive)
14,COc1cc(NC(=O)C2CCCN(S(=O)(=O)c3ccc(C(C)(C)C)cc3)C2)cc(OC)c1 (stereo not given),0.39% (inactive)
15,CCOC(=O)N1CCN(C(=O)C[C@@H]2C(=O)N(CCc3ccc(Cl)cc3)C3=CCCC[C@]32C(=O)OCC)CC1,2.91% (inactive)
16,CCC(=O)c1c(CC)c2n3c1=CC[C@H]3CC(Br)C=2 (stereo not given in full),-6.13% (inactive)
17,Cc1ccc(CSc2nnc(SCC(=O)NN=Cc3cc(Br)ccc3F)s2)cc1,1.18% (inactive)
18,CC(C)CSc1nnc(-c2cccnc2)n1Cc1ccccc1,0.54% (inactive)
19,COC(=O)[C@]12C[C@H](CC(=O)N3CCN(C(=O)C4CC4)CC3)C(=O)N(CCC3=CCCCC3)C1=C[C@H](C(C)C)O[C@@H]2C1CC1,-0.79% (inactive)
20,CCCCCCN1CCS(=O)(=O)N(Cc2ccc(C(F)(F)F)cc2)C(C(=O)OC)C1 (stereo not given),-2.36% (inactive)
21,O=C1CC[C@@H](COc2ccc3[nH]cc(-c4ccccc4)c3c2-c2ccccc2)N1,-12.8% (inactive)
22,Cc1ccc(Cn2ccc(NC(=O)C3C4CCC(C4)C3C(=O)O)n2)cc1 (stereo not given),9.61% (active)
23,Cc1cc(C)c(NC(=O)CN2CCCCCC2)c(C)c1,4.73% (inactive)
24,Cc1c(C#N)c2ncn(CC#N)c(=O)c2n1-c1ccccc1,9.69% (active)
25,O=C(C1CCCN1S(=O)(=O)c1ccccc1)N1CCc2ccccc2C1 (stereo not given),-1.86% (inactive)
26,Cc1c(C(C)c2ccccc2O)[nH]c2ccccc12 (stereo not given),-4.04% (inactive)
27,COc1ccc(N2CCN(CCNS(=O)(=O)c3ccc(Cl)s3)CC2)cc1,-2.58% (inactive)
